# Reference: PubChem BioAssay
# “And” between values parts separate entries of the source, which are not always exact repeats. Equal values may be shown once. Some structures have more than one record in an assay (separate samples or runs), and their calls can disagree. The source made the active and inactive calls.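 Rule for the calls, unless noted: active = compounds whose cell count with miR-34 switched on is under 0.7 times the count with it off; inactive = the rest.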
# What was measured:
# [1] = stimulators of nuclear beta-catenin in C2C12, primary screen, imaging, WNT3A-conditioned medium, mouse C2C12, NPC library (AID 1117326; in the data active = nuclear beta-catenin stimulation mostly above about 4.2%, no sharp cut-off; inactive = mostly below about 10%); conditions: stronger effect = higher value
# [2] = stimulators of insulin release from INS-1E, primary screen, cell-based, 5 mM glucose, NPC library (AID 1117329;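 active = compound raises insulin release from rat beta cells at 5 mM glucose, no numeric limit stated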); conditions: rat INS-1E insulin secretion, at 10 µM, stronger effect = higher value
# [3] = growth inhibition of GSK3B-pretreated HCT116 cells – cell-based, CellTiter-Glo, 0.2 to 20 µM (AID 1117336;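 active = compounds lowering colon cancer cell viability after pretreatment blocking the GSK3B kinase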); conditions: HCT116 viability after GSK3B inhibitor, at 20 µM, stronger effect = higher value
# [4] = inhibition of endothelial tube formation, primary screen, imaging, VEGF stimulated, CD31 staining, tube area, NPC library (AID 1117340;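 active = compound that reduces growth-factor-driven endothelial tube area in a mixed cell culture, no cutoff stated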); conditions: VEGF-stimulated ADSC/ECFC co-culture, at 10 µM, stronger effect = higher value
# [5] = glucagon-like peptide 1 release enhancers, primary assay, NCI-H716 cell line, NPC library (AID 1117341;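 active = compound raises GLP1 secretion from the human gut endocrine cells, with no numeric limit stated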); conditions: NCI-H716 cells, at 10 µM, stronger effect = higher value
# [6] = HCT116 colon cancer cell growth inhibition, primary screen, CellTiter-Glo luminescence, NPC library (AID 1117342;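 active = compounds that lower survival of HCT116 colon cancer cells in the luminescence readout, no numeric limit stated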); conditions: at 20 µM (top of the series)
# [7] = CellTiter-Glo luminescent readout of SW480 viability loss, NPC library primary (AID 1117343;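 active = compounds that lower viability of the colon cancer cells in the luminescence readout, with no numeric limit stated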); conditions: CellTiter-Glo luminescence; at 20 µM (top of the series) unless noted
# [8] = decreased DLD-1 cellular survival, CellTiter-Glo luminescent readout, NPC compound collection, primary HTS (AID 1117346;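 active = compounds that lower survival of DLD-1 colon cancer cells in the luminescence readout, no cutoff given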); conditions: DLD-1 viability, CellTiter-Glo luminescence; at 20 µM (top of the series)
# [9] = differential killing of epithelial or mesenchymal cells, primary screen, imaging, PC-3E GFP, TEM4-18 mCherry, co-culture (AID 1345086;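 active = compounds killing one labelled cell type while sparing the other, by normalised counts and ratio limits, not self-fluorescent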;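 for all read-outs here: cells exposed to compound for 72 h before imaging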;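 for red/green cell ratio (normalised): normalised mesenchymal count divided by normalised epithelial count so high means epithelial killing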); conditions: imaging cell counts, at 1 µM; for red/green cell ratio (normalised): actives lie on both sides, counts scaled to control wells, 1 = unselective
# [10] = sensitizers of A549 cells to miR-34 induction, primary screen, imaging, A549 dox-inducible miR-34, nuclei and caspase counts (AID 1347080); conditions: A549 miR-34 inducible, Hoechst nuclei count, 48 h
# [11] = survival rescue of mitochondrial mutant cells in low glucose, primary screen, MELAS cybrids, Rieske KO mouse fibroblasts, CellTiter-Glo (AID 1508586;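 active = mean z-score across replicates of 1.96 or higher in either the MELAS or the Rieske mutant cell line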;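 note: z relative to plate mean and SD of compound and empty wells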)
# [12] = biological target: NAD(+) hydrolase SARM1 (Homo sapiens) (UniProt Q6SZW1); assay: SARM1 TIR NADase inhibitors, cell lysate, NAD-Glo luminescence (AID 1508614;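 active = compound whose remaining NAD level is above about 45 nM, limit read from the data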;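 note: higher remaining NAD means stronger inhibition of SARM1 NADase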); conditions: SAM-TIR HEK293T lysate NADase, at 1 µM, stronger effect = higher value
# NAD(+) hydrolase SARM1 (Homo sapiens), sequence (Q6SZW1 whole entry, looked up): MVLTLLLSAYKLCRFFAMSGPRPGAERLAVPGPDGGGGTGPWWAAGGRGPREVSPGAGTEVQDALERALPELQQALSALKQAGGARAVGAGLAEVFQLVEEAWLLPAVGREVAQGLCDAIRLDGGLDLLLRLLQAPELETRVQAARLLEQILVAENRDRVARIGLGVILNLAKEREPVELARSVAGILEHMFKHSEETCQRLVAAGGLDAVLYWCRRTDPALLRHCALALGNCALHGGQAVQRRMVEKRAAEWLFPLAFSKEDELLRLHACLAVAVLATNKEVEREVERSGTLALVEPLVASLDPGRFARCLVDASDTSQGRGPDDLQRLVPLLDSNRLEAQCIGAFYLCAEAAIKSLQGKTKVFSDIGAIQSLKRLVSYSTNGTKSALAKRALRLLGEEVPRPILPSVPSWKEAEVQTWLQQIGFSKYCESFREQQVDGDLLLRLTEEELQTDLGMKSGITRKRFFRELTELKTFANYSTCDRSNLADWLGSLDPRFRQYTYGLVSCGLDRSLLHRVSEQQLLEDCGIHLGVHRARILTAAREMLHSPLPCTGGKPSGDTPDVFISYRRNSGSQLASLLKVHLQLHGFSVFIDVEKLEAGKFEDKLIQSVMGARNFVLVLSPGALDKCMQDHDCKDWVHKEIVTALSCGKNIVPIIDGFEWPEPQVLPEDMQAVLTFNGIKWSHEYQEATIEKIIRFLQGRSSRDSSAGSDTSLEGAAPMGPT
# [13] = liver-stage malaria parasite growth inhibition, primary screen, cell-based, HepG2, luciferase luminescence, HepG2 viability (AID 624349; in the data active = parasite load remaining mostly below about 12%, no sharp cut-off; inactive = mostly above about 10%;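 note: 100% = mean of DMSO negative control wells on the same plate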); conditions: P. berghei liver stage in HepG2, luciferase luminescence, concentration not given here; parasite load remaining: stronger effect = lower value; viability: measured here: HepG2 viability without parasites
# [14] = hESC survival regulators, cell-based (AID 493140; call rule not given here;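 note: cells exposed to compounds for four days before counting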); conditions: human embryonic stem cell survival screen; stronger effect = higher value
# [15] = measured here: epithelial PC-3E GFP cell survival
# [16] = measured here: mesenchymal TEM4-18 mCherry cell survival
# [17] = stronger effect = lower value, cell number ratio, induced over uninduced
# [18] = measured here: relative caspase fold change +Dox/-Dox
# [19] = measured here: total cells with miR-34 induction, stronger effect = lower value
# [20] = measured here: total cells without miR-34 induction
# [21] = MELAS cybrid survival, CellTiter-Glo 48 h, stronger effect = higher value
# [22] = Rieske KO mouse fibroblast survival, CellTiter-Glo 72 h
smiles,measurement,setting,value
CN1C(CCl)Nc2cc(Cl)c(S(N)(=O)=O)cc2S1(=O)=O (stereo unspecified),nuclear beta-catenin stimulation,[1]; at 10 µM,-0.9% (inactive)
same,nuclear beta-catenin stimulation,"[1]; stimulation, at 2 µM",1.3%
same,insulin secretion stimulation,[2],2.3% (inactive)
same,viability decrease,[3],0.4% (inactive)
same,tube area decrease,[4],3.9% (inactive)
same,GLP1 secretion stimulation,[5],-2.1% (inactive)
same,inhibition of viability,[6],-10.4% (inactive)
same,viability decrease (inhibition),[7],-2.9% (inactive)
same,viability decrease (inhibition),[8],-20.7% (inactive)
same,red/green cell ratio (normalised),[9],0.93 (inactive)
same,normalised cell number,[9]; [15],1.23
same,normalised cell number,[9]; [16],1.15
same,fold change,[10]; [17],0.914 (inactive) and 0.898 (inactive)
same,fold change,[10]; [18],1.08 and 0.519
same,cell count,[10]; [19],8680 and 8370
same,cell count,[10]; [20],9500 and 9310
same,z-score,[11]; [21],-0.258 (inactive)
same,z-score,[11]; [22],-0.124
same,remaining NAD,[12],10 nM (inactive)
OC1(c2ccc(Cl)c(C(F)(F)F)c2)CCN(CCCC(c2ccc(F)cc2)c2ccc(F)cc2)CC1,nuclear beta-catenin stimulation,[1]; at 10 µM,-2.1% (inactive)
same,nuclear beta-catenin stimulation,"[1]; stimulation, at 2 µM",27.1%
same,insulin secretion stimulation,[2],0.05% (inactive)
same,viability decrease,[3],117% (active)
same,tube area decrease,[4],112% (active)
same,GLP1 secretion stimulation,[5],51.4% (active)
same,inhibition of viability,[6],124% (active)
same,viability decrease (inhibition),[7],158% (active)
same,viability decrease (inhibition),[8],101% (active)
same,red/green cell ratio (normalised),[9],0.98 (inactive)
same,normalised cell number,[9]; [15],0.98
same,normalised cell number,[9]; [16],0.96
same,fold change,[10]; [17],0.677 (active) and 0.99 (inactive)
same,fold change,[10]; [18],1.19 and 0.678
same,cell count,[10]; [19],3030 and 2930
same,cell count,[10]; [20],4480 and 2970
same,z-score,[11]; [21],-0.344 (inactive)
same,z-score,[11]; [22],-0.197
same,remaining NAD,[12],10 nM (inactive)
CC1CCc2c(N3CCC(O)CC3)c(F)cc3c(=O)c(C(=O)O)cn1c23 (stereo unspecified),parasite load remaining,[13],84.8% (inactive) and 5.38% (inactive)
same,viability,[13],88.5% and 76.5%
same,nuclear beta-catenin stimulation,[1]; at 10 µM,0% (inactive)
same,nuclear beta-catenin stimulation,"[1]; stimulation, at 2 µM",0.1%
same,insulin secretion stimulation,[2],1.15% (inactive)
same,viability decrease,[3],74.1% (active)
same,tube area decrease,[4],-22.8% (inactive)
same,GLP1 secretion stimulation,[5],4% (inactive)
same,inhibition of viability,[6],59% (active)
same,viability decrease (inhibition),[7],37.2% (inactive)
same,viability decrease (inhibition),[8],5.4% (inactive)
same,red/green cell ratio (normalised),[9],0.89 (inactive)
same,normalised cell number,[9]; [15],0.98
same,normalised cell number,[9]; [16],0.87
same,fold change,[10]; [17],0.9 (inactive) and 0.988 (inactive) and 0.927 (inactive)
same,fold change,[10]; [18],0.795 and 0.525 and 0.967
same,cell count,[10]; [19],8750 and 7880 and 9830
same,cell count,[10]; [20],9720 and 7980 and 10600
same,z-score,[11]; [21],-0.315 (inactive) and -0.705 (inactive) and 0.586 (inactive)
same,z-score,[11]; [22],-0.0888 and -0.895 and -0.392
same,remaining NAD,[12],10 nM (inactive)
CN(C(=O)CN(CCO)CC(=O)N(C)C(C)(C)Cc1ccccc1)C(C)(C)Cc1ccccc1,survival,[14],8.83 (inactive)
same,nuclear beta-catenin stimulation,[1]; at 10 µM,9.4% (inactive)
same,nuclear beta-catenin stimulation,"[1]; stimulation, at 2 µM",3.2%
same,insulin secretion stimulation,[2],1.4% (inactive)
same,viability decrease,[3],-33.9% (inactive)
same,tube area decrease,[4],2.2% (inactive)
same,GLP1 secretion stimulation,[5],107% (active)
same,inhibition of viability,[6],59.3% (active)
same,viability decrease (inhibition),[7],124% (active)
same,viability decrease (inhibition),[8],104% (active)
same,red/green cell ratio (normalised),[9],1.14 (inactive)
same,normalised cell number,[9]; [15],1.13
same,normalised cell number,[9]; [16],1.29
same,fold change,[10]; [17],0.876 (inactive) and 0.908 (inactive)
same,fold change,[10]; [18],1.3 and 4.08
same,cell count,[10]; [19],7940 and 11300
same,cell count,[10]; [20],9070 and 12400
same,z-score,[11]; [21],0.165 (inactive)
same,z-score,[11]; [22],-0.15
same,remaining NAD,[12],10 nM (inactive)
CN(C/C=C/c1ccccc1)Cc1cccc2ccccc12,survival,[14],21.7 (inactive)
same,parasite load remaining,[13],71.6% (inactive)
same,viability,[13],71.3%
same,nuclear beta-catenin stimulation,[1]; at 10 µM,2.1% (inactive)
same,nuclear beta-catenin stimulation,"[1]; stimulation, at 2 µM",1.8%
same,insulin secretion stimulation,[2],14.3% (inactive)
same,viability decrease,[3],86.7% (active)
same,tube area decrease,[4],-3.5% (inactive)
same,GLP1 secretion stimulation,[5],0.7% (inactive)
same,inhibition of viability,[6],85.3% (active)
same,viability decrease (inhibition),[7],95.4% (active)
same,viability decrease (inhibition),[8],74.5% (active)
same,red/green cell ratio (normalised),[9],1.01 (inactive)
same,normalised cell number,[9]; [15],1.19
same,normalised cell number,[9]; [16],1.2
same,fold change,[10]; [17],0.954 (inactive)
same,fold change,[10]; [18],0.94
same,cell count,[10]; [19],8810
same,cell count,[10]; [20],9230
same,z-score,[11]; [21],-0.0397 (inactive)
same,z-score,[11]; [22],-0.28
same,remaining NAD,[12],10 nM (inactive)
CC(=O)N[C@@H](CCC(N)=O)C(=O)O,nuclear beta-catenin stimulation,[1]; at 10 µM,-2.5% (inactive)
same,nuclear beta-catenin stimulation,"[1]; stimulation, at 2 µM",0.1%
same,insulin secretion stimulation,[2],2.8% (inactive)
same,viability decrease,[3],-2.5% (inactive)
same,tube area decrease,[4],12.1% (inactive)
same,GLP1 secretion stimulation,[5],-3.6% (inactive)
same,inhibition of viability,[6],0.7% (inactive)
same,viability decrease (inhibition),[7],9.6% (inactive)
same,viability decrease (inhibition),[8],-3.7% (inactive)
same,red/green cell ratio (normalised),[9],0.96 (inactive)
same,normalised cell number,[9]; [15],0.97
same,normalised cell number,[9]; [16],0.93
same,fold change,[10]; [17],0.922 (inactive)
same,fold change,[10]; [18],0.675
same,cell count,[10]; [19],8950
same,cell count,[10]; [20],9710
same,remaining NAD,[12],10 nM (inactive)
Cc1cccc(C)c1NC(=O)CN1CCN(CCCC(c2ccc(F)cc2)c2ccc(F)cc2)CC1,survival,[14],2.42 (inactive)
same,parasite load remaining,[13],135% (inactive) and 49% (inactive)
same,viability,[13],101% and 79.5%
same,nuclear beta-catenin stimulation,[1]; at 10 µM,4.7% (inactive)
same,nuclear beta-catenin stimulation,"[1]; stimulation, at 2 µM",1.2%
same,insulin secretion stimulation,[2],-1.1% (inactive)
same,viability decrease,[3],99.6% (active)
same,tube area decrease,[4],82.9% (active)
same,GLP1 secretion stimulation,[5],-2.6% (inactive)
same,inhibition of viability,[6],99.7% (active)
same,viability decrease (inhibition),[7],97.6% (active)
same,viability decrease (inhibition),[8],102% (active)
same,red/green cell ratio (normalised),[9],1.02 (inactive)
same,normalised cell number,[9]; [15],1.1
same,normalised cell number,[9]; [16],1.13
same,fold change,[10]; [17],0.884 (inactive)
same,fold change,[10]; [18],1.28
same,cell count,[10]; [19],8280
same,cell count,[10]; [20],9370
same,z-score,[11]; [21],0.335 (inactive)
same,z-score,[11]; [22],0.284
NC(=O)NS(=O)(=O)c1ccc(N)cc1,nuclear beta-catenin stimulation,[1]; at 10 µM,-1.6% (inactive)
same,nuclear beta-catenin stimulation,"[1]; stimulation, at 2 µM",0.3%
same,insulin secretion stimulation,[2],5.8% (inactive)
same,viability decrease,[3],-1.6% (inactive)
same,tube area decrease,[4],-10.6% (inactive)
same,GLP1 secretion stimulation,[5],-4.5% (inactive)
same,inhibition of viability,[6],6.1% (inactive)
same,viability decrease (inhibition),[7],75.8% (active)
same,viability decrease (inhibition),[8],-12.6% (inactive)
same,red/green cell ratio (normalised),[9],0.74 (inactive)
same,normalised cell number,[9]; [15],1.37
same,normalised cell number,[9]; [16],1.02
same,fold change,[10]; [17],0.96 (inactive)
same,fold change,[10]; [18],0.945
same,cell count,[10]; [19],8990
same,cell count,[10]; [20],9360
same,remaining NAD,[12],10 nM (inactive)
